Source: PubChem (National Center for Advancing Translational Sciences (NCATS))
An excerpt weighted towards active compounds, which were near 7.9% of everything screened.
SW480 rerep = A quantitative high throughput screen for small molecules that induce DNA re-replication in SW480 colon adenocarcinoma cells; SW480 DNA re-replication, Hoechst DNA content imaging, 48 h; Potency, µM (series often up to 46.1 µM), hits mostly activators; 1.8% of 340,000 active; AID 624297, 2012; also: nearly all actives have a fitted effect of over 55% in size
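Readout is total intensity of Hoechst-stained nuclei, excited at 405 nm and collected at 500-530 nm. Compound treatment lasted 48 hr at 37 C in 5% CO2 before staining.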
MCF10A rereplic = A quantitative high throughput screen for small molecules that induce DNA re-replication in MCF 10a normal breast cells; Potency, µM (doses to about 46.1 µM), usual class: activators; 2.9% of 350,000 active; MCF 10A DNA re-replication, Hoechst nuclear intensity, 48 h; AID 624296, 2012; also: nearly all actives have a fitted effect of over 50% in size
HT1080 IDH1KD tx = qHTS for induction of synthetic lethality in tumor cells producing 2HG: qHTS for the HT-1080-IDH1KD cell line; 2% of 360,000 active; AID 686971, 2013; Potency, µM (top dose mostly 46.1 µM), most hits filed as cytotoxic; HT-1080 IDH1 knockdown viability, ATP luminescence, 48 h
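Luminescent ATP read-out (CellTiter-Glo, 10 min at room temperature) after 48 h compound exposure at 37 °C gave viability of IDH1-knockdown HT-1080 cells. Activity was normalised to DMSO and cell-free wells, then fitted as concentration-response curves.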
KB-3-1 tox = qHTS assay for MDR1-selective chemotherapeutics: Primary screen using the parental adenocarcinoma cell KB-3-1; KB-3-1 viability, CellTiter-Glo ATP luminescence, 72 h; Potency, µM (series often up to 46.1 µM), most hits filed as cytotoxic; 1.4% of 400,000 active; also: nearly all actives have a fitted effect of over 60% in size
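Parental KB-3-1 viability, qHTS format: 72 h compound exposure, 37 °C; CellTiter-Glo; media-only wells and DMSO plates as controls; concentration-effect fits on corrected data.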
KB-V1 MDR tox = qHTS assay for MDR1-selective chemotherapeutics: Primary screen using the drug-selected MDR subline cells KB-V1 | KB-V1 MDR cells viability, CellTiter-Glo, 72 h | Potency, µM (doses to about 46.1 µM), most hits filed as cytotoxic | 3.4% of 400,000 active | AID 1347076, 2019; also: nearly all actives have a fitted effect of over 60% in size
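In this primary screen, KB-V1 cells overexpressing P-gp are incubated with library compounds (lowest to highest concentration) for 72 h at 37 degrees C before a luminescent ATP viability read.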
HT1080-NT tox = qHTS for induction of synthetic lethality in tumor cells producing 2HG: qHTS for the HT-1080-NT fibrosarcoma cell line; HT-1080-NT fibrosarcoma viability, CellTiter-Glo ATP luminescence, 48 h; Potency, µM (series often up to 46.1 µM), actives largely listed as cytotoxic; 1.6% of 360,000 active; AID 686970, 2013;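 also: NT is the 2HG producing partner of a matched IDH1 knockdown line; nearly all actives have a fitted effect of over 55% in size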
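Viability of the 2HG-overproducing fibrosarcoma line after 48 hours of compound exposure at 37 degrees C was determined by luminescence with CellTiter-Glo, and concentration-effect curves were then fitted and categorized.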
Numbers stand for hits; 0 = inactive; ? = inconclusive; - = no result shown; ! = not active in a repeat. Calls follow the shape of the dose curve; as a rule, active = well fitted curve in the direction sought with a large enough effect; inconclusive = small, poorly fitted or top-dose-only effect, or another doubt; inactive = no such curve, though single readings can be large; an effect the other way counts as inactive or inconclusive.

SMILES | SW480 rerep | MCF10A rereplic | HT1080 IDH1KD tx | KB-3-1 tox | KB-V1 MDR tox | HT1080-NT tox
CC(=O)N1CCN(S(=O)(=O)c2cccc(C(=O)OCN3C(=O)c4ccccc4C3=O)c2)CC1 | 0 | 0 | 0 | 0 | 0 | ?
CC1CCCCN1CCNC(=O)c1ccc2c(=O)n(CCc3ccccc3)c(=O)[nH]c2c1 (stereo not given) | 0 | 0 | 0 | 21µM | 0 | 0
CCCCCC(=O)Nc1nc(C)c(-c2csc(Nc3ccc(Cl)cc3)n2)s1 | 0 | 0 | ? | 0 | 0 | 0
COc1ccccc1NC(=S)NNC(=O)c1ccncc1 | 0 | 0 | 0 | 0 | 0 | 0
O=C1Nc2cc(C(=O)NCCCN3CCOCC3)ccc2S/C1=C/c1cccc(Cl)c1 | 15µM | 16µM | 0 | 0 | 0 | 0
Cc1ccc(Nc2nc(-c3ccccc3)c(CC(=O)O)s2)cc1 | 0 | 0 | 0 | 0 | 0 | ?
CCOC(=O)Cn1nnnc1CN(Cc1ccc(OC)cc1)Cc1cc2cc(C)ccc2[nH]c1=O | 0 | 23µM | 0 | 0 | 0 | 0
Cc1ccc(-n2ncc3c(=O)n(CC(=O)N4CCN(C(=O)c5ccco5)CC4)cnc32)cc1 | 0 | 0 | 0 | 0 | 12µM | 0
CCCc1ccc(-c2c(C)sc(N)c2C#N)cc1 | 0 | 0 | 0 | ? | 0 | ?
Cc1ccc(NC(=O)Cn2c(O)c(N=NC(N)=O)c3ccccc32)cc1 | ? | ? | 0 | ? | 0 | 0
COc1ccc(C(CCNCc2ccc(N(C)C)cc2)C(C)C)cc1 (stereo not given) | ? | ? | ? | 0 | 16.4µM | 18.4µM
Cc1cc(/C=C/c2ccnc3ccccc23)ccc1N(C)C | - | - | - | 7.3µM | 13µM | -
COc1ccc2c(c1)c1c(c(=O)n(Cc3ccccc3)c(=O)n1CC(=O)NCc1ccccc1Cl)n2C | - | - | - | 0 | 0 | -
CC1Cc2cc(S(=O)(=O)N3CCN(C)CC3)ccc2N1C(=O)C1CC1 (stereo not given) | 0 | 0 | 0 | 0 | 0 | 0
CC(CS(=O)(=O)c1ccc2c(c1)NC(=O)CS2)C(=O)N1CCN(c2cccc(Cl)c2)CC1 (stereo not given) | 0 | 0 | 0 | 23µM | 0 | 0
Cc1ccc(-n2nnnc2SCn2nnc3ccccc3c2=O)cc1 | 0 | 0 | 0 | 0 | 0 | 0
CCNC(=O)c1ccc(CSc2nc3ccccc3s2)cc1 | 0 | 0 | 0 | 0 | 0 | 0
COc1cccc2c(=O)c(SC(F)(F)C(F)C(F)(F)F)c(C)[nH]c12 (stereo not given) | 16µM | ? | 21µM | ? | 0 | ?
COCCCC/C(=N\OCCN)c1ccc(C(F)(F)F)cc1 | 0 | 0 | 18.4µM! | ? | ? | ?
CCCCCNC(=O)C(C#N)c1nc2ccccc2nc1N1CCCC1 (stereo not given) | ? | 10.3µM | 0 | 0 | 0 | 0
COCCNC(=O)c1ccc(N2CC3CC(C2)c2cccc(=O)n2C3)c(NC(=O)c2ccccc2Br)c1 (stereo not given) | - | - | 0 | 0 | ? | 0
COc1ccc(N2CCN(C(=O)CSc3nnc(-c4cc5ccccc5cc4O)n3C)CC2)cc1 | 0 | 0 | ? | 18µM | 2.3µM | ?
CC(C)(C)c1ccc(/C=C/C(=O)c2ccc(NC3=NCCCS3)cc2)cc1 | ? | 18.4µM | ? | ? | ? | ?
CC(C)C(=O)N1CCN(c2ccc(NC(=O)c3ccc([N+](=O)[O-])o3)cc2)CC1 | 0 | 2.6µM | 7.3µM | ? | ? | 12µM
O=C(N/N=C/c1cn(-c2cccs2)nc1-c1ccccc1)c1ccccc1O | ? | 15µM | 21µM | 0 | ? | ?
CC(=O)Nc1ccc(C(=O)N2CCN(S(=O)(=O)c3ccc4c(c3)OCCCO4)CC2)cc1 | 0 | 0 | 0 | 0 | 0 | 0
CCN(CC)S(=O)(=O)c1cc(C(=O)Nc2ccccc2C(=O)O)ccc1OC | 0 | 0 | 0 | 0 | 0 | 0
C=CCNC(=O)c1onc(CSc2ccccc2CC)c1C(=O)O | 0 | 0 | 0 | 0 | ? | 0
Cc1[nH]c2ccccc2c1/C=N/n1cnnc1 | 0 | 0 | 0 | 0 | 0 | 0
